In PubChem BioAssay AID628 (Vanderbilt High Throughput Screening Facility, 2007):
In all, about 64,000 compounds went through this assay and about 2,200 (3.4%) were called active. The entries come from a sample that favours actives as a whole. Unmarked numbers belong to inactive results.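 How the source made its calls: active means calcium fluorescence response, raw or row-and-column corrected B-score, differing from the plate sample mean either way at a set confidence level, mostly lower; inactive means the rest.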

Molecular target: Muscarinic acetylcholine receptor M1 (Rattus norvegicus) (UniProt P08482)
Experiment: antagonists of rat M1 muscarinic receptor (AID 628)
Conditions: CHO-M1 cells, Fluo-4 calcium, ACh EC80 antagonist mode; at 10 µM; stronger effect = lower value

Muscarinic acetylcholine receptor M1 (Rattus norvegicus), sequence (P08482 whole entry, looked up): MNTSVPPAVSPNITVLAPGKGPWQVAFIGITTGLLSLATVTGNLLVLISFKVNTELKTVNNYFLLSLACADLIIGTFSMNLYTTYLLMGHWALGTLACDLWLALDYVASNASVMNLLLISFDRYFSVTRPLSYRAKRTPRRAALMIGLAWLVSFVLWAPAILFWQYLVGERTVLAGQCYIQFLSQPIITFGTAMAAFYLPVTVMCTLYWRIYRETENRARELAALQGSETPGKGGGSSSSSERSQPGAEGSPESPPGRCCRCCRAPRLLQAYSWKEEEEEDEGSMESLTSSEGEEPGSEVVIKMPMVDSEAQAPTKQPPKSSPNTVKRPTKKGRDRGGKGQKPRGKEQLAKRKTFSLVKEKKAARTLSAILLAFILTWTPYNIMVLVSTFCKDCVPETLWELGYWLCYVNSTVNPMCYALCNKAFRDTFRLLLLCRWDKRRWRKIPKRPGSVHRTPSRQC

| SMILES | B-score |
| --- | --- |
| CC(=NCc1ccc2c(c1)OCO2)c1c(O)[nH]c(=O)[nH]c1=O | 0.0855 |
| c1ccc(C2NCc3ccccc3-n3cccc32)cc1 (stereo not given) | -0.457 |
| O=C1NC(=O)C(C/C=C/c2ccccc2)C(=O)N1 | -0.333 |
| CCOC(=O)c1c(C)c(C(=O)N2CCC3(CC2)OCCO3)c(C)n1CC | 0.059 |
| CCOC(=O)CC1=C(C(=O)OCC)C2(C(=O)N1)C(C(=O)OC)=C(N)Oc1ccccc12 (stereo not given) | 0.186 |
| CCOC(=O)C1SC2(C(F)(F)C(F)F)CC1(O)c1c(c(OC)c3occc3c1OC)O2 (stereo not given) | -2.3 (active) |
| CNP1(NC)=Nc2nn(-c3ccccc3)c(N)c2C(c2ccccc2)=N1 | 0.00862 |
| CCc1nc2ccccc2c(=O)n1-c1cccc(OC)c1 | -0.313 |
| CC12CN3CC(C)(CN(C1)C3c1cccs1)C2 (stereo not given) | -0.259 |
| O=c1c2ccccc2nc(-c2ccco2)n1-c1ccc(Br)cn1 | -0.192 |
| COc1ccc(CN2CCN(c3ccccc3F)CC2)c(OC)c1 | -2.11 (active) |
| CC(C)c1ccc(O)c(CN2CCN(c3ccccc3)CC2)c1 | 0.336 |
| COc1ccccc1N=C1SCCCN1C | 0.926 |
| CC[N+]1(C)CCCC(OC(=O)C(O)(c2ccccc2)c2ccccc2)C1 (stereo not given) | -11.4 (active) |
| CCN(CC)P(=O)(Oc1cccc(C)c1)N(CC)CC | 0.467 |
| C[N+]12CN3CN(CN(C3)C1)C2 | 0.464 |
| COc1ccc(C2NCc3ccc4c(c3-n3cccc32)OCO4)cc1OC (stereo not given) | -4.39 (active) |
| Fc1ccc(N2CCN(Cc3ccc4c(c3)OCO4)CC2)cc1 | -2.36 (active) |
| COc1ccc(C(=O)CC2C(=O)N(C)C(=O)N(C)C2=O)cc1 | -0.22 |
| CCC/C(=N\O)c1c[nH]c2ccccc12 | -0.0862 |
| COc1ccccc1CN1CCN(C(=O)Cc2ccccc2)CC1 | 0.441 |
| Cc1nc2nc(C)c(CCC(=O)N3CCC4(CC3)OCCO4)c(C)n2n1 | 0.0167 |
| CSC1=NP(=S)(SC)N(C)c2nc3n(c21)CCC3 (stereo not given) | -0.101 |
| CCOC(=O)c1c(N)n(Cc2ccccc2)c2nc3ccccc3nc12 | 0.91 |
| Cc1ccc(C)c(NC2=NCCCS2)c1 | -1.64 |
